PubChem BioAssay
Calls of active or inactive are those of the source. How the calls were made is not given here.

Experiments:
[1] = liver-stage malaria parasite load reduction – cell-based, known kinase inhibitor set, luminescence, hepatoma host viability (AID 624392); conditions: Plasmodium liver stage in hepatoma cells, luciferase luminescence, concentration not given here; liver cell % of control: measured here: host liver cell viability; parasite % of control: stronger effect = lower value;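 further: infected cells incubated roughly two days before readout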
[2] = altered dexamethasone sensitivity, NF-kB reporter, cell-based, luciferase, IL-1B stimulus (AID 624486); conditions: IL-1B + dexamethasone, luminescence; percent of negative control (+Dex): actives lie on both sides, concentration not given here; z-score: measured here: IL-1B alone, no Dex;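 on percent of negative control (+Dex): 100% = mean signal of vehicle control wells on the plate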
[3] = target: Cellular tumor antigen p53 (Homo sapiens) (UniProt P04637); test: GFP-p53 level modulators in HPV16+ cells – imaging, known kinase inhibitor set, EGFP/DsRed ratio (AID 1053116); conditions: GFP-p53 stability, stronger effect = higher value; EGFP object count: measured here: GFP-p53 positive objects count;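 further: cells exposed to compounds for 24 h at 37 °C before reading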
Sequence of Cellular tumor antigen p53 (Homo sapiens) (P04637 whole entry, looked up): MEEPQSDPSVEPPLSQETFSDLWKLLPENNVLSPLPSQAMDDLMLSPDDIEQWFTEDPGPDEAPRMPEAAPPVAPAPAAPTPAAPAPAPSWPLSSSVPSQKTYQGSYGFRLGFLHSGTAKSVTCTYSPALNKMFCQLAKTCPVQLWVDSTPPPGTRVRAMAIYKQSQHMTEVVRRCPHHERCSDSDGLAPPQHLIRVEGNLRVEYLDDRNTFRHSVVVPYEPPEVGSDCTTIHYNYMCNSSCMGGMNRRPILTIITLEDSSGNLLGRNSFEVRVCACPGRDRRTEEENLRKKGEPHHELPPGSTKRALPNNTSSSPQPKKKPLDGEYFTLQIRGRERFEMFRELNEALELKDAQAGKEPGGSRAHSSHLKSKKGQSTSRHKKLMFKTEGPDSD

[4] = inducers of IRF3 signaling, differentiated THP-1 – cell-based, PMA-stimulated THP-1, luminescence (AID 1053176); conditions: PMA-differentiated THP-1, IRF3 reporter luminescence; stronger effect = higher value

Compound | liver cell % of control [1] [%] | parasite % of control [1] | percent of negative control (+Dex) [2] | z-score [2] | EGFP object count [3] | EGFP/DsRed ratio [3] | fraction signal [4]
O=C1NC(=NCc2cccs2)SC1Cc1ccc2ncccc2c1 (stereo not given) | 108 | 12.8% (inactive) | 96% (inactive) | -0.14 | 2.5 | 0.109 (inactive) | 0.0035 (inactive)
Cn1cc(C2=C(c3cn(C)c4ccc(N)cc34)C(=O)NC2=O)c2ccccc21 | 95.1 | 36.7% (inactive) | 98% (inactive) | 0.385 | 11 | 0.25 (inactive) | -0.0115 (inactive)
Cn1cc(C2=C(c3cn(CCCCN)c4ccccc34)C(=O)NC2=O)c2ccccc21 | 117 | 65.7% (inactive) | 98.5% (inactive) | 0.945 | 3.5 | 0.117 (inactive) | 0.01 (inactive)
O=C1NC(=NCCc2cccc(Cl)c2)SC1=Cc1ccc2ncccc2c1 | 131 | 170% (inactive) | 89.5% (inactive) | -0.11 | 15 | 0.216 (inactive) | -0.0025 (inactive)
COc1ccccc1CCN=C1NC(=O)C(=Cc2ccc3ncccc3c2)S1 | 109 | 68.7% (inactive) | 90.5% (inactive) | -0.58 | 5 | 0.0846 (inactive) | 0.39 (active)
COc1cc[nH]c1C=C1C(=O)Nc2ccc(F)c(C#CC3(O)CCOCC3)c21 | 128 | 1.61% (active) | 122% (inactive) | -1.81 | 6 | 0.109 (inactive) | -0.0095 (inactive)
O=C1NC(=NCCCc2ccccc2)SC1=Cc1ccc2ncccc2c1 | 104 | 43% (inactive) | 83% (inactive) | -0.69 | 5 | 0.104 (inactive) | -0.011 (inactive)
Cn1cc(C2=C(NN3CCOCC3)C(=O)NC2=O)c2ccccc21 | 102 | 52.1% (inactive) | 101% (inactive) | 0.61 | 7 | 0.147 (inactive) | -0.016 (inactive)
CN=C1NC(=O)C(=Cc2ccc3ncccc3c2)S1 | 82.2 | 65.3% (inactive) | 98.5% (inactive) | -0.23 | 2 | 0.0435 (inactive) | 0.0015 (inactive)
CCNC(=O)C1CCCN2C(=O)CCC(NC(=O)C(Cc3ccc(OP(=O)(O)O)cc3)NC(C)=O)C(=O)N12 (stereo not given) | 95 | 44.7% (inactive) | 102% (inactive) | 0.145 | 6 | 0.215 (inactive) | -0.0005 (inactive)
Cn1cc(C2=C(c3cn(CCCCC(=N)N)c4ccccc34)C(=O)NC2=O)c2ccccc21 | 133 | 22.6% (inactive) | 98% (inactive) | 0.29 | 10.5 | 0.2 (inactive) | 0.0055 (inactive)
Cn1c(=O)c(Oc2ccc(F)cc2F)cc2cnc(NCC(C)(C)O)nc21 | 102 | 62.1% (inactive) | 101% (inactive) | -0.01 | 4 | 0.146 (inactive) | -0.001 (inactive)
Cc1cccc2c(C3=C(c4cn(C)c5ccccc45)C(=O)NC3=O)cn(C)c12 | 91.7 | 45.3% (inactive) | 98.5% (inactive) | -1.08 | 24 | 0.241 (inactive) | -0.0115 (inactive)
Cn1cc(C2=C(c3cccc4ccccc34)C(=O)NC2=O)c2ccccc21 | 108 | 33.9% (inactive) | 95.5% (inactive) | -1.1 | 14 | 0.386 (inactive) | -0.007 (inactive)
O=C1Nc2ccc(F)c3c(OCCO)cc(-c4ccc[nH]4)c1c23 | 83.9 | 52.1% (inactive) | 105% (inactive) | 1.54 | 6 | 0.192 (inactive) | -0.016 (inactive)
Cc1[nH]nc2c1N=C(c1ccccc1F)c1cc(C(N)=O)ccc1N2 | 91.5 | 76.9% (inactive) | 110% (inactive) | 0.59 | 54.5 | 0.555 (active) | -0.005 (inactive)
Cn1cc(C2=C(c3cccc([N+](=O)[O-])c3)C(=O)NC2=O)c2ccccc21 | 86.9 | 3.57% (inactive) | 106% (inactive) | -2.63 | 14 | 0.255 (inactive) | 0.0015 (inactive)
COc1cccc(C2=C(c3c(C)n(C)c4ccccc34)C(=O)NC2=O)c1 | 97.6 | 66.1% (inactive) | 91% (inactive) | -0.5 | 6 | 0.121 (inactive) | -0.0005 (inactive)
Cn1cc(C2=C(c3cccc(Br)c3)C(=O)NC2=O)c2ccccc21 | 153 | 39.5% (inactive) | 110% (inactive) | -0.515 | 3.5 | 0.13 (inactive) | 0.0055 (inactive)
Cn1cc(C2=C(c3cc[nH]c3)C(=O)NC2=O)c2ccccc21 | 109 | 26.8% (inactive) | 104% (inactive) | 0.12 | 3 | 0.329 (inactive) | -0.0025 (inactive)
